Results from PubChem BioAssay AID1159580 (chemical genetic matrix, 2015).
Values joined by “and” are separate entries in the source; they are usually repeats but may differ in a detail not shown here. Equal entries are not always repeated. The whole screen tested about 5,500 compounds, of which about 2,000 (36%) were called active. Not shown: some 18% with an inconclusive outcome. Cut-off read from the data, not from the text of the source: active = normalized growth mostly below about 0.91 (no sharp cut-off); inconclusive = no clear call, values can overlap the other calls; inactive = mostly above about 0.92. This is one part of the list.

Assay: chemical genetic growth profiling, strain panel (AID 1159580);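 note: tested at 20 µM; growth read once vehicle control cultures reached saturation at 30 °C; 1 = growth at the plate median or of vehicle wells; lower values mean less growth of the strain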
Conditions: S. cerevisiae deletion strains, growth OD

Measured: normalized growth

CNC(Cc1c[nH]c2ccccc12)C(=O)O (stereo not drawn)
inactive: locus YAL013W, strain DEP1, hits give low values 0.988 | locus YAL021C, strain ccr4, hits give low values 0.972 | locus YAL026C, strain drs2, hits give low values 0.982 | locus YAL030W, strain snc1, hits give low values 0.974 | locus YBL061C, strain skt5, hits give low values 0.986 | locus YBR009C, strain hhf1, hits give low values 0.976 | locus YBR021W, strain FUR4, hits give low values 1 | locus YBR023C, strain chs3, hits give low values 0.994 | locus YBR171W, strain sec66, hits give low values 0.986 | locus YBR229C, strain ROT2, hits give low values 0.959 | locus YBR231C, strain swc5, hits give low values 1 | locus YBR279W, strain paf1, hits give low values 0.997 | locus YCL011C, strain gbp2, hits give low values 0.985 | locus YCL016C, strain dcc1, hits give low values 0.976 | locus YCL029C, strain bik1, hits give low values 0.996 | locus YCL061C, strain MRC1, hits give low values 0.983 | locus YCL069W, strain vba3, hits give low values 0.977 | locus YCR088W, strain abp1, hits give low values 0.991 | locus YDL005C, strain med2, hits give low values 0.975 | locus YDL035C, strain GPR1, hits give low values 0.931 | locus YDL040C, strain nat1, hits give low values 0.976 | locus YDL074C, strain BRE1, hits give low values 0.981 | locus YDL101C, strain DUN1, hits give low values 0.982 | locus YDL134C, strain PPH21, hits give low values 0.972 | locus YDL185W, strain tfp1, hits give low values 0.97 | locus YDL192W, strain arf1, hits give low values 0.986 | locus YDR001C, strain nth1, hits give low values 0.976 | locus YDR069C, strain doa4, hits give low values 0.991 | locus YDR101C, strain arx1, hits give low values 1.04 | locus YDR137W, strain rgp1, hits give low values 1.01 | locus YDR159W, strain sac3, hits give low values 0.986 | locus YDR162C, strain NBP2, hits give low values 0.994 | locus YDR195W, strain ref2 0.944 | locus YDR297W, strain sur2, hits give low values 0.99 | locus YDR318W, strain mcm21, hits give low values 0.973 | locus YDR334W, strain swr1, hits give low values 0.983 | locus YDR335W, strain msn5, hits give low values 0.987 | locus YDR388W, hits give low values 0.989 | locus YDR392W, strain spt3, hits give low values 0.963 | locus YDR502C, strain sam2, hits give low values 0.992 | locus YEL003W, strain gim4, hits give low values 1 | locus YEL037C, strain rad23, hits give low values 0.978 | locus YEL061C, strain CIN8 (second series), hits give low values 0.976 | locus YEL061C, strain CIN8, hits give low values 0.987 | locus YER015W, strain faa2, hits give low values 0.986 | locus YER016W, strain bim1, hits give low values 0.988 | locus YER110C, hits give low values 0.99 | locus YER111C, strain swi4, hits give low values 0.988 | locus YER155C, strain BEM2 (second series), hits give low values 0.996 | locus YER155C, strain BEM2, hits give low values 1 | locus YER167W, strain BCK2, hits give low values 1.01 | locus YFR010W, strain ubp6, hits give low values 0.988 | locus YGL078C, strain dbp3, hits give low values 0.996 | locus YGL086W, strain mad1, hits give low values 1.02 | locus YGL167C, strain pmr1, hits give low values 0.971 | locus YGL173C, strain kem1, hits give low values 0.996 | locus YGL227W, strain vid30, hits give low values 0.988 | locus YGL240W, strain doc1, hits give low values 1 | locus YGL248W, strain PDE1, hits give low values 0.972 | locus YGL253W, strain hxk2, hits give low values 0.995 | locus YGR135W, strain pre9, hits give low values 0.973 | locus YGR252W, strain gcn5, hits give low values 0.929 | locus YHR013C, strain ard1, hits give low values 0.978 | locus YHR027C, strain rpn1, hits give low values 0.982 | locus YHR030C, strain SLT2, hits give low values 1 and 0.971 | locus YHR079C, strain IRE1 (second series), hits give low values 0.991 | locus YHR079C, strain IRE1, hits give low values 0.97 | locus YHR094C, strain hxt1, hits give low values 0.979 | locus YHR129C, strain ARP1, hits give low values 0.996 | locus YHR142W, strain chs7, hits give low values 0.986 | locus YHR200W, strain rpn10, hits give low values 0.986 | locus YIL066C, strain RNR3, hits give low values 0.973 | locus YIL073C, strain SPO22, hits give low values 0.977 | locus YIL125W, strain kgd1, hits give low values 0.994 | locus YIR030C, strain dcg1, hits give low values 0.997 | locus YJL092W, strain hpr5, hits give low values 0.977 | locus YJL095W, strain BCK1 (second series), hits give low values 0.981 | locus YJL095W, strain BCK1, hits give low values 0.973 and 1.05 | locus YJL115W, strain asf1, hits give low values 0.971 | locus YJL129C, strain trk1, hits give low values 0.971 | locus YJL134W, strain LCB3, hits give low values 0.985 | locus YJL154C, strain vps35, hits give low values 0.986 | locus YJL164C, strain tpk1, hits give low values 0.968 | locus YJL166W, strain qcr8, hits give low values 0.99 | locus YJL168C, strain set2, hits give low values 0.992 | locus YJL187C, strain SWE1 (second series), hits give low values 0.971 | locus YJL187C, strain SWE1, hits give low values 0.99 | locus YJR043C, strain POL32, hits give low values 0.974
